# Compound activity from PubChem BioAssay.
# Hits are enriched below; roughly 15% of the tested compounds scored in any of these assays.
# TDP1 cell noCPT: qHTS for Inhibitors of human tyrosyl-DNA phosphodiesterase 1 (TDP1): qHTS in cells in absence of CPT | DT40 Tdp1-/- hTDP1 cells, no CPT, ATP luminescence, 48 h | 420,000 tested, 15% active | Potency, µM (top dose mostly 46.2 µM), without a hit: at the top dose activity change, negative = growth inhibition, hits mostly inhibitors; further: nearly all actives have a fitted effect of over 55% in size
#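 Luminescent ATP content (CellTiter-Glo) served as the growth readout. Knockout chicken DT40 cells expressing human TDP1 were exposed to compounds without camptothecin for a minimum 48 hr at 37 °C.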
# ELG1 DNA repair: blocks ELG1-dependent DNA repair in HEK293T cells; HEK293T ELG1-luciferase reporter, luminescence, 16 h; DNA damage induced by 5-fluorouridine; Potency, µM (series often up to 46.1 µM), inactives show at the highest dose activity change, negative = inhibition, usual class: inhibitors; 330,000 tested, 2.3% active; AID 504467; further: nearly all actives have a fitted effect of over 55% in size
#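 5-Fluorouridine DNA damage + compound/DMSO, 2,000 cells/well, 16 h, 37 °C/5% CO2. ONE-Glo, 30 min RT, luminescence. Readout = decrease in reporter signal.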
# ALOX12 inh: ALOX12 (human) lipoxygenase inhibition. P18054. Potency, µM (highest dose often 108 µM), for the others: at the highest dose activity change, negative = inhibition, most hits filed as inhibitors. 580,000 tested, 1.1% active. purified 12hLO, xylenol orange hydroperoxide absorbance. AID 1671190
# Target sequence (P18054 whole entry, looked up): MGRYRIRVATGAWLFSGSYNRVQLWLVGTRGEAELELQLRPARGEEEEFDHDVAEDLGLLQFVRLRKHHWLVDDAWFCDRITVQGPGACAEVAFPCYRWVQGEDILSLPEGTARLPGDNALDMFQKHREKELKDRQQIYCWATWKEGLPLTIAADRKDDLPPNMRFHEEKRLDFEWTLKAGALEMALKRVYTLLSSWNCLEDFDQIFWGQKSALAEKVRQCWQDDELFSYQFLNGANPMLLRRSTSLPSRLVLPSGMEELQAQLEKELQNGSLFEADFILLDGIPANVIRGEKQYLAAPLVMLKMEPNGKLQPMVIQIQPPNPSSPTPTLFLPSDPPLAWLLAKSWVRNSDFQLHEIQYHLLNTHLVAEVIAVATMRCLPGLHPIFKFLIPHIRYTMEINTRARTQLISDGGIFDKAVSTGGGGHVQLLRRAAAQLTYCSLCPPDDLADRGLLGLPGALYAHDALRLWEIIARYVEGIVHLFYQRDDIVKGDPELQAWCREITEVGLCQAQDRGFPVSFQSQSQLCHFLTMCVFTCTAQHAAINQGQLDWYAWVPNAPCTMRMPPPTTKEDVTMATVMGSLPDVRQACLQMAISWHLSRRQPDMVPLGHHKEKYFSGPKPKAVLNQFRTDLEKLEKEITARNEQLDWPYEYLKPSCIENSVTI
#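 Hydroperoxide product was detected by ferrous iron/xylenol orange as the 573 to 405 nm absorbance ratio. Arachidonic acid at 40 uM (final) was turned over for 30 min at room temperature by 150 nM human 12hLO, pH 7.0 Hepes buffer, after 15 min compound preincubation.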
# Gal4-VP16 FLuc: inhibits Gal4-VP16 luciferase reporter, ROR gamma counter-screen; 310,000 tested, 3.5% active; AID 2546; Potency, µM (top dose mostly 53.6 µM), for the others: top-dose activity, negative = inhibition, actives largely listed as inhibitors; Drosophila S2 Gal4-VP16 UAS-luciferase, luminescence, 20 h;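 further: Gal4-VP16 expression switched on by copper sulfate through the metallothionein promoter; nearly all actives have a fitted effect of over 50% in size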
# DT40 TDP1 CPT: DT40-hTDP1 cell growth loss with CPT | chicken DT40 Tdp1-/-;hTDP1 cells + 20 nM CPT, ATP luminescence, 48 h | Potency, µM (doses to about 46.2 µM), for the others: at the highest dose activity change, negative = growth inhibition, most hits filed as inhibitors | 420,000 tested, 12% active | AID 686979; further: nearly all actives have a fitted effect of over 55% in size
#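 Chicken DT40 Tdp1-/- cells stably complemented with human TDP1 were seeded at 400 cells/well in medium containing 20 nM camptothecin, exposed to pin-transferred compounds, and grown at 37 °C for at least 48 hr. Viability was read as ATP luminescence.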
# RORgamma inh: blocks mouse ROR gamma transcriptional activity | P51450 | Drosophila S2 Gal4-RORgamma UAS-luciferase reporter, 20 h | Potency, µM (titrated, usually from 53.6 µM), without a hit: at the highest dose activity change, negative = inhibition, actives largely listed as inhibitors | 310,000 tested, 5.4% active | AID 2551; further: nearly all actives have a fitted effect of over 60% in size
#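 Using a luciferase readout, inhibitors were identified by reduced reporter activity in Drosophila cells coexpressing a copper-inducible Gal4–ROR gamma fusion and UAS-driven Photinus luciferase, incubated 20 hr after 700 uM copper sulfate.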
# Numbers without * were called inactive; u = inconclusive; x = no result given; [ ] = dose if it differs, or a comment. The call rests on the fitted dose curve; in most records, active means well fitted curve in the direction sought with a large enough effect; inconclusive means small, poorly fitted or top-dose-only effect, or another doubt; inactive means no such curve, though single readings can be large; an effect the other way counts as inactive or inconclusive. On the % scale 0 is the no-effect control and ±100 the full control effect; potency means the concentration at half of the fitted maximal effect.
SMILES,TDP1 cell noCPT,ELG1 DNA repair,ALOX12 inh,Gal4-VP16 FLuc,DT40 TDP1 CPT,RORgamma inh
CNC(=O)c1cc(-c2ccccc2)cc2c1OCCN2Cc1cccnc1,x,x,19%[176 µM],x,x,x
O=C(/C=C/c1cccc(Cl)c1)c1cc2ccccc2oc1=O,x,x,-13%,x,x,x
CSc1nc2sc3c(c2c(=O)n1-c1ccc(C)c(Cl)c1)CCN(C(C)=O)C3,15µM*,x,-22%,x,u,x
NCC1CCN(C2CCCCC2)CC1,x,x,-8%,x,x,x
CC(=O)N/N=C/c1cc([N+](=O)[O-])ccc1OCCOc1ccccc1,16µM*,u,-5%,-5%,u,4%
CCCOc1ccc(F)cc1-c1cc(C(=O)NCc2cccc(C(F)(F)F)c2)[nH]n1,18µM*,x,-15%,x,21µM*,x
O=C(O)/C=C1\NC(=O)c2ccccc21,-2%,12%,u,-6%,11%,-16%
CSc1nsc(SC)c1C(=O)N1CCN(S(=O)(=O)c2ccc(C)cc2)C1C (configuration not stated),23µM*,u,5%,1%,u,10%
COc1ccc(NC(=S)Nc2ccccc2C(F)(F)F)cc1,-27%,5%,-28%,u,1%,11µM*
Cc1c(NC(=O)/C(C#N)=C/c2ccc(-c3ccc(Cl)c(Cl)c3)o2)c(=O)n(-c2ccccc2)n1C,13µM*,21µM*,-7%,-5%,18µM*,29%
COc1cc(-c2onc(C)c2C(=O)NCCCOC(C)C)cc(OC)c1OC,x,x,37%,x,x,x
COc1cccc(/C=N/n2c(C)nc3ccccc32)c1OC,u,u,-22%,8.9µM*,u,3.2µM*
COc1cc([N+](=O)[O-])ccc1N/C=C/C(=O)c1cccs1,u,u,11%,8.9µM*,u,8.9µM*
Cc1cc(C)c2nc(SCC(=O)Nc3sccc3C(N)=O)cc(C)c2c1,x,x,11%,x,x,x
O=c1[nH]c2ccccc2nc1-c1ccc(Cl)cc1,-14%,u,0%,9%,-1%,u
CCOc1ccccc1NC(=O)Cn1c(=O)n(CC(=O)NCc2ccccc2Cl)c(=O)c2sccc21,9.2µM*,x,-9%,x,8.2µM*,x
CN(C)CCNC(=O)c1cccc(-c2cnc3c(NC=O)cc(-c4ccccc4F)cn23)c1,21µM*,x,-9%,x,u,x
CC(C)c1noc(C2CCCN(S(=O)(=O)c3ccccc3)CCC(=O)NCC2)n1 (configuration not stated),x,x,45%,x,x,x
CCCCN(CC)c1ccc(NS(=O)(=O)c2ccc(C(C)=O)cc2)cc1C(=O)O,x,x,-80%,x,x,x
COCCn1c(=O)n([C@H]2CCCN(C(=O)c3cc(C)nn3C)C2)c2ncccc21,x,x,9%,x,x,x
Cc1ccc(-c2nc(CS(=O)CC(=O)N3CCN(c4cccc(Cl)c4)CC3)c(C)o2)cc1 (configuration not stated),u,x,-2%,x,16µM*,x
Cc1cc(C(=O)Nc2cccc(S(=O)(=O)N3CCOCC3)c2)c2ccccc2n1,23µM*,u,0%,x,u,x
COCC1CN(C2CCC2)CC12CCN(C(=O)c1cncn1C)CC2 (configuration not stated),x,x,102%,x,x,x
Cc1ccc(C)c(OCC(O)Cn2nc(-c3ccco3)oc2=O)c1C (configuration not stated),x,x,1%,x,x,x
COc1ccc(C(=O)O/N=C(\N)c2ccccc2)cc1,-23%,u,-3%,u,-17%,u
CN1C(=O)C2(Oc3ccccc3C3CC(c4ccccc4)=NN32)c2ccccc21 (configuration not stated),u,u,x,2%,23µM*,-43%
